Screening results as filed in PubChem BioAssay.
CYP2C9 activ: human CYP2C9 activators, primary screen, biochemical, luminescence; Cytochrome P450 2C9 (Homo sapiens), P11712; recombinant CYP2C9, luciferin-H conversion; stronger effect = higher value; factor 1 = untreated enzyme, 0 = blocked; activation factor at 5 µM; AID 1024, 2008; hit rate 1.4% among 96,000;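 active = activation factor of 2 or more for CYP2C9 at a 5 µM dose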;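 note: 0 = sulfaphenazole-blocked wells and 1 = vehicle-only wells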
CYP2C19 act: human CYP2C19 activators, primary screen, biochemical, luminescence. Cytochrome P450 2C19 (Homo sapiens), P33261. recombinant CYP2C19, luciferin-H EGE luminescence; stronger effect = higher value; 0 = fully inhibited enzyme, 1 = untreated enzyme. activation factor at 5 µM. 96,000 tested, under 10 active;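 active = activation factor of at least 2 at 5 µM in the primary screen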;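 note: 0 = wells with 2.5 mM tranylcypromine and 1 = vehicle-only wells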
CYP2C19 inh: blockers of cytochrome P450 2C19 activity – biochemical, luminescence, ADME assay, primary screen; CYP2C19 Supersomes, luciferin-H EGE luminescence, 30 min; AID 778, 2007; hit rate 21% among 96,000; inhibition, % at 5 µM; P33261;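 active = CYP2C19 inhibition above a set limit at 5 µM in the primary screen, cut at about 50% in these data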;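 note: plate controls were negative control wells for no effect and 2.5 mM tranylcypromine positive control for full effect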
Cav32 inh: Cav3.2 calcium influx blockers – cell-based, Fluo-4 calcium fluorescence, FDSS, MLSMR library, primary screen. Voltage-dependent T-type calcium channel subunit alpha-1H (Homo sapiens), O95180. Cav3.2-expressing cells; stronger effect = lower value. B-score at 10 µM. hit rate 4% among 100,000. AID 449739, 2010;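 active = single-dose well whose peak fluorescence ratio is a statistical outlier from its plate by either plate-standardised score or position-corrected B-score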
Target sequence (O95180 whole entry, looked up): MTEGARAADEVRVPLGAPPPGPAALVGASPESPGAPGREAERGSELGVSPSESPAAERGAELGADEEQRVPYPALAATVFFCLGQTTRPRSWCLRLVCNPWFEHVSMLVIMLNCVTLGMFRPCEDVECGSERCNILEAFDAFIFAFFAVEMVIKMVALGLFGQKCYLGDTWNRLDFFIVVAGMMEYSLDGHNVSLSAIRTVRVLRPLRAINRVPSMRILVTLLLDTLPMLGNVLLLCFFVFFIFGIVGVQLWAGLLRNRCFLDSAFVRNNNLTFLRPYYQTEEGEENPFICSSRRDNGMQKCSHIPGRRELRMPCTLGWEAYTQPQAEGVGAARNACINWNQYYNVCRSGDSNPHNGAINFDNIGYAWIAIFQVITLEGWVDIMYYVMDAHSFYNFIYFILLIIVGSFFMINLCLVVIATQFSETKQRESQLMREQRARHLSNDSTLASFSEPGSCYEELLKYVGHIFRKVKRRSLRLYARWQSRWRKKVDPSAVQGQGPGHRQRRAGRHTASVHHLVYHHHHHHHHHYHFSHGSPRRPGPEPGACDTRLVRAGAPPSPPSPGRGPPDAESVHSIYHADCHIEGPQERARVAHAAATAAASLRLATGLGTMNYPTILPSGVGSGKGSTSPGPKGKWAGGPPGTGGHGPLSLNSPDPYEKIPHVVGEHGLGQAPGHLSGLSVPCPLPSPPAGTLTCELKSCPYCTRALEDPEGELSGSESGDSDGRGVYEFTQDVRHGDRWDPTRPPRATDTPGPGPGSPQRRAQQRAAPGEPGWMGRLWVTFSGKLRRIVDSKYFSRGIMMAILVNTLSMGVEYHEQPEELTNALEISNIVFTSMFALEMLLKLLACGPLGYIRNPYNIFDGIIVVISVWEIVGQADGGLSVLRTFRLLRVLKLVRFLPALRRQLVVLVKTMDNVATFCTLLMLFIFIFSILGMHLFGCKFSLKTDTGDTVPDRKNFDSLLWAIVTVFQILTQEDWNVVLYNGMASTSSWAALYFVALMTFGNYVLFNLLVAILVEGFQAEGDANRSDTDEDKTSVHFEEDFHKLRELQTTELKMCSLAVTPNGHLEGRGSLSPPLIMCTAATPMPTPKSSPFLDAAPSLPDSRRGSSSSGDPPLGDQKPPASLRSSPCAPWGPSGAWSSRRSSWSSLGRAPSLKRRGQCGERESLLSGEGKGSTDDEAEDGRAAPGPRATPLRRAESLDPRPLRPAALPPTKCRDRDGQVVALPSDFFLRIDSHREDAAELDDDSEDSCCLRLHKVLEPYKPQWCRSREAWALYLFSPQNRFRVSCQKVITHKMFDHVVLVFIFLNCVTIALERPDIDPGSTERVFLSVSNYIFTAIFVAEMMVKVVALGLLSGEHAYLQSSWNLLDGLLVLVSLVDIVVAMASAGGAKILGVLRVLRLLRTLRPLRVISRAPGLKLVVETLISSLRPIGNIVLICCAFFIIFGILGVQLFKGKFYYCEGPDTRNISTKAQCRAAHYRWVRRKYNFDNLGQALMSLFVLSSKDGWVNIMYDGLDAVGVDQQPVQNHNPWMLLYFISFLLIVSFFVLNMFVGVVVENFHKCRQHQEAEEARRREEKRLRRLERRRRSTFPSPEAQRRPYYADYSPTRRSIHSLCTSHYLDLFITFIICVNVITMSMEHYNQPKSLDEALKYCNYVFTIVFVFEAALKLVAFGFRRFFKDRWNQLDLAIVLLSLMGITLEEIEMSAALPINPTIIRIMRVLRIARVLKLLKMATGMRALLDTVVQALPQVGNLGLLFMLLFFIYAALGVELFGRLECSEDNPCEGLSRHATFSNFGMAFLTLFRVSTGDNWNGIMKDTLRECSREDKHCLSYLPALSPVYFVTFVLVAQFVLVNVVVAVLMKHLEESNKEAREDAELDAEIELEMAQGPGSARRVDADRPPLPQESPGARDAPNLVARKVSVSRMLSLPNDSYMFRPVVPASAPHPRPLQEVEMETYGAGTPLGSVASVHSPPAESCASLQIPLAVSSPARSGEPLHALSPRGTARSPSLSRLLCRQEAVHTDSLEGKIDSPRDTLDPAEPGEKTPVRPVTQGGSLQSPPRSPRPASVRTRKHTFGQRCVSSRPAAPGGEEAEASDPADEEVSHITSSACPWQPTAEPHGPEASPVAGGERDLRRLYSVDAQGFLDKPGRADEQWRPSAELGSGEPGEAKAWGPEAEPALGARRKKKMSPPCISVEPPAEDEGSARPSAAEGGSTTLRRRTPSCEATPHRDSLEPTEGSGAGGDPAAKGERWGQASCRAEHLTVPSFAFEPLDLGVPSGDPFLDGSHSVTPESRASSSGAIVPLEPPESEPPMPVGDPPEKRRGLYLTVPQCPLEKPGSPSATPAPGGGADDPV
CYP2C9 inh: blockers of cytochrome P450 2C9 activity – biochemical, luminescence, ADME assay, primary screen; CYP2C9 Supersomes, luciferin-H conversion; inhibition, % at 5 µM; AID 777, 2007; hit rate 20% among 96,000;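 active = blocking of liver enzyme CYP2C9 beyond about 50% at 5 µM, limit read from the data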
The depositor's hits bear a star; · = not tested or not shown. Compounds with a hit are over-represented: about 27% of the library has one in this group of screens.

SMILES	CYP2C9 activ	CYP2C19 act	CYP2C19 inh	Cav32 inh	CYP2C9 inh
CCOC(=O)CSc1ncc(OC)c(=O)[nH]1	1.1	1	1	0.12	-7
O=C(CN1CCN(Cc2ccccc2)CC1)c1c[nH]c2ccccc12	0.7	0.9	13	1.3	27
Cc1ccccc1N(C)S(=O)(=O)c1ccc2[nH]cc(C(=O)NCC3CCCO3)c(=O)c2c1 (stereo unspecified)	0.1	0.5	53*	0.53	91*
Cc1nc(-c2cccc(S(=O)(=O)N3CC(C)CC(C)C3)c2)cs1 (stereo unspecified)	1.1	1.1	-8	-2.6	-8
Cc1nn2c(N3CCN(c4ccccn4)CC3)cc(C(C)C)nc2c1-c1ccccc1	0.4	0.9	14	-3.2	62*
O=C(COC(=O)c1cccs1)c1ccccc1	0.2	0.1	89*	0.28	78*
O=C(NCc1ccc2c(c1)OCO2)C1CC(=O)N(C2CCCCCC2)C1 (stereo unspecified)	0.9	0.9	9	0.67	10
O=C1c2ccccc2C(=O)N1c1ccc(Cl)cn1	0.9	0.9	8	·	8
Cc1ccnc(N/C=C(\C#N)c2nc(-c3cccc(Br)c3)cs2)c1	0.7	0.7	33	-1.8	31
COc1ccc(Cl)cc1NC(=O)CC(C)=O	3.6*	0.9	8	0.44	-261
CCOc1ccc2[nH]c(=O)c(CN(Cc3ccc(F)cc3)C(=O)c3ccco3)cc2c1	0.8	0.8	22	-4.3*	22
CCOC(=O)c1c(NC(=O)Cn2nnc3ccccc32)sc2c1CCC(C)C2 (stereo unspecified)	0.1	0.4	61*	-1.1	88*
Cc1nc2c(ccc3nc(NC(=O)C(c4ccccc4)c4ccccc4)sc32)s1	·	·	·	-1.2	·
Cc1cc(C)c2c(N)c(S(=O)c3ccc(C(C)(C)C)cc3)sc2n1 (stereo unspecified)	0.5	0.4	61*	-2.2	47
COc1ccc(CCNC(=O)C2CCN(C(=O)N(C)C)CC2)cc1OC	1.1	0.9	7	-0.12	-12
Cc1ccc(-n2[nH]c(C)c(/C=N/c3ccccn3)c2=O)cc1	1	1.1	-8	-0.8	0
CC1CCc2nn(CC(=O)NC3CCCC3)cc2C1 (stereo unspecified)	0.7	0.4	59*	0.31	29
Cc1nn(C(=O)c2ccc3c(c2)OCO3)c(N)c1-c1ccccc1	0.5	1.1	-9	-0.98	53*
Cc1nc2nc(C)n(-c3ccccc3)c2s1	1	1	-1	-0.91	2
CCn1cc(SCC(=O)Nc2cc(C)on2)c2ccccc21	0.9	0.4	55*	-2.3	14
O=C(Nc1ccc2c(c1)OCO2)C(c1ccc(Cl)cc1)N1CCC2(CC1)OCCO2 (stereo unspecified)	0.5	0.5	52*	-6.7*	45
COc1ccc(CN2CCN(S(=O)(=O)c3ccccc3)CC2)cc1Br	0	0	99*	-2.5	96*
O=C(N/N=C/c1ccc(O)cc1)c1ccc(COc2cc(Cl)ccc2Cl)o1	0.7	0.5	46	-2.2	29
O=C(NCc1ccccc1)C1CC2CCCC(C1)C2=O (stereo unspecified)	1.1	1	-4	-0.53	-8
CCCCN(CC)c1nc(-c2ccncc2)nc2ccccc12	0.1	0	96*	-2.4	94*
SMILES	CYP2C9 activ	CYP2C19 act	CYP2C19 inh	Cav32 inh	CYP2C9 inh
O=C1N=C2SCCN2/C1=C\c1ccccc1Cl	1	1.1	-8	1.6	-2
O=C1CCCN1Cc1ncnn1-c1ccccc1	·	·	·	-0.21	·
O=C(CN1CCN(c2ncccn2)CC1)N(Cc1ccccc1)c1ccc(F)cc1	0.5	0.4	61*	-1.6	50*
CCn1c(COc2ccccc2)nnc1SCC(=O)NC1CCCCC1	0.8	0.9	11	0.39	20
CCN(CC(O)Cn1c2ccccc2c2ccccc21)S(=O)(=O)c1ccc(C)cc1 (stereo unspecified)	0.1	0	99*	-4.2	90*
Cc1ccc(C)c(N(CC(=O)NC2CCCC2)C(=O)c2cc3cc4cccc(C)c4nc3s2)c1	0	0.8	18	-1	96*
Cc1cc(NC(=O)CCOc2ccccc2)no1	0.8	0.7	26	-1.1	18
O=C(CN1CCOc2ccccc21)NCc1cccs1	0.9	0.4	60*	0.77	7
CCc1nnc(NC(=O)CSc2nnc(-c3ccoc3C)n2CC(C)C)s1	0.1	0.1	88*	0.21	88*
COc1cccc(NC(=O)Nc2ccc3nsnc3c2)c1	0.4	1	-1	-1.1	64*
COc1nc(NCc2ccco2)nc(NC2CCCCC2)n1	·	·	·	-4*	·
Cc1ccc(NC(=O)CN2C(=O)S/C(=C\c3cccn3C)C2=O)cc1	0.2	0.9	14	·	76*
NC(=O)c1cnn(Cc2ccc(Cl)cc2)c1N	1	1	-5	0.09	3
Cn1c(=O)c2nc(NCc3ccccc3)cnc2n(C)c1=O	0.3	0.3	74*	·	73*
O=C1NC(=O)c2cc(NC(=O)C3CCCCC3)ccc21	1	1	3	0.19	-3
CCCN(CCC)c1nc(N)nc(-c2cc(Cl)ccc2OC)n1	0.8	0.4	58*	-1.2	16
Nc1[nH]c(=O)ncc1F	·	·	·	0.86	·
CCc1ccc(-c2cc(C(=O)N3N=C(C(F)F)CC3(O)C(F)F)c3ccccc3n2)cc1 (stereo unspecified)	0.2	0.8	22	-1.5	78*
Cc1c(C(=O)N2CCCC2)nnn1-c1nonc1N	1	0.5	52*	0.061	3
Cc1ccc(Cc2nnc3n(-c4cccc(C)c4)nc(C(=O)c4ccccc4)n3c2=O)cc1	·	·	·	-2.4	·
c1ccc(-n2nnnc2SCc2cccc3nsnc23)cc1	0.6	1	-2	-1.3	38
Cc1nnc(Nc2ccc(C(=O)N3CCOCC3)cc2)c2ccccc12	0.6	0.9	12	0.92	41
COc1ccc(C2N(c3ccc(Cl)cc3)C(=O)C3CCCN32)cc1 (stereo unspecified)	0.6	0.5	52*	-1	45
